In all, about 310,000 compounds went through this assay and about 14,000 (4.5%) showed an effect of 50% or more. The effect is printed as a negative number. For the sample, strong results were picked, then their nearest neighbours and some compounds at random.
These compounds were tested against human ether-à-go-go-related gene (hERG) potassium channel (human, UniProt Q12809) (assay: primary screen, population patch clamp on CHO cells stably expressing hERG; higher = less effect of the substance).
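Note: peak tail current of the secondary pulse compared with the same well before compound.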

Chain of human ether-à-go-go-related gene (hERG) potassium channel (Q12809 whole entry, looked up): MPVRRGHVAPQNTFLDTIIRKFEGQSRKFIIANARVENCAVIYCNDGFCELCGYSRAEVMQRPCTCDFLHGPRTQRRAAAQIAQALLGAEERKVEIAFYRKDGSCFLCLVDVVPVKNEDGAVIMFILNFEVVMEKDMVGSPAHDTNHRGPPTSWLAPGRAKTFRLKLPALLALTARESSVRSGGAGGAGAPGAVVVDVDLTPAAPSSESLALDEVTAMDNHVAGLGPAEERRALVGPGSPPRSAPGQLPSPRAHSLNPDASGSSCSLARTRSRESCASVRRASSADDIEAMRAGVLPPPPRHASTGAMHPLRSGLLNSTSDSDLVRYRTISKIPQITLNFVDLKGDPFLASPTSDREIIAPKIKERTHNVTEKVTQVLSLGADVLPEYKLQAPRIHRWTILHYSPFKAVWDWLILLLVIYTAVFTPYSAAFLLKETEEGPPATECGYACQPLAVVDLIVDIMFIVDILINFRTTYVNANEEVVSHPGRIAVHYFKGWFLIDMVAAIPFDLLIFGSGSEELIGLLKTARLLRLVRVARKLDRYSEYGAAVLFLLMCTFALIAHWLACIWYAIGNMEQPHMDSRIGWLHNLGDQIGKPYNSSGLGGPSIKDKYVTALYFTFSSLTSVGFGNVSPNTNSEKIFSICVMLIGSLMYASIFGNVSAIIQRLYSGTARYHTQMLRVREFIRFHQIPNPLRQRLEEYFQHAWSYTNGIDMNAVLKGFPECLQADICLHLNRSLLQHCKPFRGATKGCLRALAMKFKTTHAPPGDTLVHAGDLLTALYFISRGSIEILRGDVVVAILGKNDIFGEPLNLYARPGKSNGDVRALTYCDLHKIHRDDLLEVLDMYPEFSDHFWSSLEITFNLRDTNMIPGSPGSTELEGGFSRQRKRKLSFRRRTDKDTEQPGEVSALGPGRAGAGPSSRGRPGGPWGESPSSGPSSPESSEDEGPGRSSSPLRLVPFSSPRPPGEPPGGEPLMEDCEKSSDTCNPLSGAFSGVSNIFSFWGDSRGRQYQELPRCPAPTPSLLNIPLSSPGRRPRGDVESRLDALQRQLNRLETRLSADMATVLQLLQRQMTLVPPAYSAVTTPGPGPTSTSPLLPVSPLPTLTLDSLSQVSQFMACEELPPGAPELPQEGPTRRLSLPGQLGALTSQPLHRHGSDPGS

| SMILES | hERG current change (%, negative = inhibition) at 10uM [%] |
| --- | --- |
| CCOc1ccc(N2CC(C(=O)N3CCCc4ccccc43)CC2=O)cc1 (centres unmarked) | -62.6 |
| CCCNC(=O)C1(CC2CC(c3ccccc3)=NO2)CCN(C(=O)CCCCCBr)CC1 (centres unmarked) | -50 |
| Cc1cc(C)cc(-n2ncc3c2CCCC3NC(=O)CCN2Cc3ccccc3C2=O)c1 (centres unmarked) | -54.3 |
| c1ccc(CNCC2COc3ccccc3O2)cc1 (centres unmarked) | 8.17 |
| CCN(CC)S(=O)(=O)c1ccc(Cl)c(C(=O)Nc2cccnc2)c1 | -55.8 |
| O=C(CN1C(=O)CSc2ccc(S(=O)(=O)N3CCOCC3)cc21)NCc1cccnc1 | 6.4 |
| CCCNS(=O)(=O)c1ccc(OCC(=O)N2CCN(Cc3ccc4c(c3)OCO4)CC2)cc1 | -32 |
| CCOC(=O)C(NC(C)=O)(Nc1ccc(F)cc1)C(F)(F)F (centres unmarked) | -3.72 |
| CCOC(=O)C1CCN(C(C(=O)NC2CCCC2)c2ccc(C)cc2)CC1 (centres unmarked) | -21.8 |
| O=C(Nc1ccc2oc(-c3ccccc3Cl)nc2c1)c1cncc(Br)c1 | -8.01 |
| COC(=O)c1nc2ccccn2c1F | 13.2 |
| CCOC(=O)c1c(C)n(C)c2ccc(O)c(CN3CCN(C)CC3)c12 | -3.46 |
| CCCCCc1c(C)nc(NCc2ccccc2)[nH]c1=O | -4.44 |
| CCCOc1ccc(C(=O)Nc2ccc(N3CCN(C(=O)c4ccco4)CC3)cc2)cc1 | 13.2 |
| CCN(CC)CCCn1c2c(c(SCC(=O)Nc3ccc4c(c3)OCO4)nc1=O)CCC2 | -44.6 |
| COc1ccc(-n2c(SCC(=O)OC(C)C)nnc2-c2ccccn2)cc1 | -14.4 |
| O=C(C1CC1)N1CCN(Cc2ccccc2)CC1 | -32.1 |
| O=C(COC(=O)c1ccccc1C(=O)N1CCN(c2ccccc2)CC1)NCc1ccccc1 | -58 |
| COc1ccc(CCN(C)C(=O)c2ccc(COc3ccccc3)o2)cc1OC | -3.91 |
| COc1ccc(C(=O)NCC(=O)N/N=C/c2ccco2)cc1OC | 25.9 |

| SMILES | hERG current change (%, negative = inhibition) at 10uM [%] |
| --- | --- |
| CCOC(=O)c1cnc2c(C)cc(C)cc2c1NCCCN1CCOCC1 | -59.7 |
| O=C(c1cc2ccccc2oc1=O)N(c1ccccc1)C1C=CS(=O)(=O)C1 (centres unmarked) | 2.29 |
| O=c1c2cc(NC(=S)NC3CCCCC3)ccc2nc2n1CCCCC2 | -70.2 |
| CCC(C)NCC(=O)Nc1cc(S(=O)(=O)N(CC)c2ccccc2)ccc1Cl (centres unmarked) | -78.8 |
| COc1ccc(S(=O)(=O)N(CCCN2CCCC2=O)Cc2cc3c(C)ccc(C)c3[nH]c2=O)cc1 | -36.1 |
| COc1cc(Cl)ccc1NC(=O)COc1ccccc1C(=O)NN | -15.4 |
| CN1CCN(C(=O)C2CCCN(S(=O)(=O)c3ccc(Br)cc3)C2)CC1 (centres unmarked) | -5.87 |
| Cc1ccc(C)c(C(=O)NC(C)c2ccc(-n3ccnc3)cc2)c1 (centres unmarked) | -62.4 |
| COc1ccc(-c2ccc(CNCc3ccccn3)o2)cc1Cl.Cl | -7.77 |
| O=C1C(Cl)=C(N2CCOCC2)C(=O)N1c1ccccc1F | 20.3 |
| COC(=O)c1cc(Nc2cc(C)c3ccc(O)cc3n2)cc(C(=O)OC)c1 | 6.58 |
| COc1ccc(C(=O)COC(=O)CCc2ccccc2)cc1 | -11.4 |
| CCc1nn2c(=O)cc(COC(=O)c3cc(Cl)c(OC)c(OC)c3)nc2s1 | -69.5 |
| COCCCN1CC(=O)N2C(c3cccc(OC)c3)c3[nH]c4ccccc4c3C[C@H]2C1=O (some centres unmarked) | -14.3 |
| O=S(=O)(c1cccs1)N1CCC(Cc2ccccc2)CC1 | 6.58 |
| COc1ccc(CNS(=O)(=O)c2ccc(-n3cnnn3)c(C)c2)cc1 | -15.3 |
| CC(C)Cn1c(SCC(=O)N2CCN(S(=O)(=O)c3ccccc3)CC2)nc2ccccc21 | 0.539 |
| CCCCCc1cc(=O)oc2c(C(CCN3CCCC(C)C3)c3cc(OC)c(OC)c(OC)c3)c(OC)cc(OC)c12 (centres unmarked) | -64.4 |
| CN(C)S(=O)(=O)c1cccc(-c2cn3cc(Cl)ccc3n2)c1 | 7.03 |
| COc1ccc(OCC(=O)NCCCN2CCOCC2)cc1 | 10.7 |

| SMILES | hERG current change (%, negative = inhibition) at 10uM [%] |
| --- | --- |
| O=C(CN1CCC(NC(=O)c2ccccc2)CC1)NCc1ccccc1F | -20.6 |
| CCSCCOC(=O)C1=C(C)N(C)C(=O)NC1c1ccc2c(c1)OCO2 (centres unmarked) | 5.29 |
| O=C1OCCC1Sc1nnc(-c2ccccc2Cl)n1Cc1ccccc1 (centres unmarked) | 2.19 |
| O=C(Oc1ccc(F)cc1)c1ccc2c(=O)n3c(nc2c1)CCC3 | -21.6 |
| COc1ccc(C(CNC(=O)c2cccc(S(=O)(=O)Nc3ccccc3OC)c2)N2CCOCC2)cc1 (centres unmarked) | -46.1 |
| COC(=O)c1ccc(C(=O)OC)c(NC(=O)CN(C)Cc2ccc(Cl)c(Cl)c2)c1 | 5.46 |
| COc1cccc(O)c1CN1CCC(n2nccc2NC(=O)c2ccc3c(c2)OCO3)CC1 | -24 |
| CCOC(=O)c1c(C)[nH]c(C)c1S(=O)(=O)N(C)CC(=O)Nc1ccccc1OC | -60 |
| COc1ccccc1OCC(=O)Nc1cccc(-c2nc3ccccc3o2)c1 | 0.23 |
| NNC(=O)COc1ccc(F)cc1 | 9.33 |
| Cc1cc(C(=O)Nc2ccc(S(=O)(=O)N3CCCC3)cc2)no1 | 23.6 |
| CC(=O)c1ccc(OC(=O)C2CC(=O)N(c3cccc(C)c3)C2)cc1 (centres unmarked) | -1.85 |
| O=C(CNC(=O)OCc1ccccc1)Nc1ccc(Br)cc1C(=O)c1ccccc1Cl | -40.5 |
| CCOC(=O)N1CCN(CCC(=O)c2ccc(OC)cc2)CC1.Cl | -18.2 |
| COc1ccc(CC(=O)NCc2nnc(SCc3ccc(C)cc3)n2C)cc1 | 5.49 |
| COc1cccc(/C=C(\CC(=O)O)c2nc3ccccc3s2)c1 | 11.6 |
| COC(=O)CC1SC(=O)NC1=Nc1ccc(OC)cc1 (centres unmarked) | 1.66 |
| Clc1ccc(OCCCN2CCCCC2)c(Br)c1.O=C(O)C(=O)O | -70.7 |
| COc1ccc(CCNC(=S)Nc2cccc3ccccc23)cc1 | -4.42 |

— PMC4336329 (PLoS ONE, 2015)
